High-throughput results as filed in PubChem BioAssay.
Cy5 interf NS3h – Cy5 fluorescence quenchers or enhancers, artefact control for HCV NS3 helicase inhibitor project, biochemical, ChemBridge library, Cy5 readout; AID 720488, 2013; Cy5-dT15 DNA with NS3h, fluorescence interference; actives lie on both sides; signal over control mean, under 1 quenches; fluorescence interference ratio at 100 µM; 6% of 16,000 active;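 active = compound fluorescence over control fluorescence at most 0.8, a quencher, or at least a set upper limit, an enhancer; inactive = ratio between 0.8 and the set upper limit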
HCV NS3h FP – HCV NS3 helicase inhibitors, primary screen, biochemical, fluorescence polarization, ChemBridge library. inhibition, % at 100 µM. NS3h Cy5-dT15 DNA binding. Hepatitis C virus NS3 helicase. 1.6% of 16,000 active. AID 687043, 2013;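 active = inhibition above the average over every tested compound plus 3 SD, cut at about 40% in these data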
Large screens that a line does not name were inactive. Shown are actives, neighbours in structure and some others; about 6.9% of the full set was active somewhere.

O=C1OC(/C=C/c2ccccc2)=NC/1=C/c1ccccc1	Cy5 interf NS3h 0.782
O=C(Nc1ccc(OCc2ccccc2)cc1)C(c1ccccc1)c1ccccc1	none
Cc1ccc(C(=O)/C=C2\C(=O)Nc3ccccc32)cc1	none
COC(=O)C(CCCC(C(=O)OC)C(=O)OC)C(=O)OC	Cy5 interf NS3h 0.68
O=C1/C(=C\c2ccc3c(c2)OCO3)SC(=S)N1c1cccc(C(F)(F)F)c1	none
Cc1ccc(-c2nc3cc(Cl)cc(Cl)c3o2)cc1N	none
COC(=O)CCC(=O)Nc1ccc(C)c(Br)c1	none
NC(=O)SCC(=O)Nc1ccccc1O	none
CCOC(=O)c1c(C)[nH]c(/C=N\O)c1O	none
Cn1cnnc1Sc1cc(N2CCCC2)ccc1[N+](=O)[O-]	none
N/C(=N/OC(=O)c1ccc(Br)cc1)c1ccncc1	none
O=Cc1cc(Br)ccc1OCc1c(F)cccc1Cl	none
CCC1=NN(C(=O)c2cccc(O)c2)C(O)(c2ccncc2)C1 (stereo not given)	none
COc1cc(/C=C2/SC(=S)NC2=O)ccc1OC(=O)c1cccc(Br)c1	Cy5 interf NS3h 0.76
Cc1cc(C)nc(N=C(N)Nc2ccc(Cl)cc2C(=O)c2ccccc2)n1	Cy5 interf NS3h 0.792
Cc1ccc(S(=O)(=O)N=C(Nc2cccc(O)c2)c2ccccc2)cc1	none
CCOc1ccc(-c2cc(C)n3nc(C(N)=O)cc3n2)cc1	Cy5 interf NS3h 0.626
O=C(c1ccc([N+](=O)[O-])cc1)N1CCSC1c1ccc2c3c(cccc13)CC2 (stereo not given)	none
Cn1c(=O)c2c([nH]c(=S)n2Cc2ccccc2Cl)n(C)c1=O	none
Cc1ccc(S(=O)(=O)N=C2C=C(Cl)C(=O)C(Br)=C2)cc1	Cy5 interf NS3h 0.606
Cc1ccc(NC(=O)OCC2c3ccccc3-c3ccccc32)cc1	none
Cc1nn(-c2ccc(Cl)c(Cl)c2)c(C)c1-c1cccc([N+](=O)[O-])c1	Cy5 interf NS3h 0.69
CCOC(=O)c1c[nH]c2c(CC)cccc2c1=O	none
COc1ccc(/C=C/C(=O)N2CCC(C)CC2)cc1Br	Cy5 interf NS3h 0.62
Cc1ccc(-n2c(C)cc(C=O)c2C)cc1C	none
O=C(COc1cccc2ccccc12)Nc1ccncc1	Cy5 interf NS3h 0.8
CCc1c(C#N)c(N)nc(SCC(=O)c2ccc(-c3ccccc3)cc2)c1C#N	none
Cc1ccccc1/C=C1\SC(=S)N(Cc2ccccc2)C1=O	none
Cc1ccc(-c2n[nH]c(=S)c3ccccc23)cc1C	none
COc1ccc(/C(N)=N\OC(=O)c2ccc(F)cc2)cc1	none
COc1cc(/C=C2\SC(=S)NC2=O)ccc1Oc1ccc([N+](=O)[O-])cn1	none
Cc1ccccc1OCC(=O)Nc1ccc(Cl)cc1C(F)(F)F	none
N#CCCS(=O)(=O)c1cc(Cl)ccc1Cl	none
COc1ccc(C2C(=C(O)c3ccc(F)cc3)C(=O)C(=O)N2c2nncs2)cc1 (stereo not given)	none
Cc1cccc(C(=O)Nc2ccc(C(=O)/C=C/c3ccncc3)cc2)c1	Cy5 interf NS3h 0.74
C=CCn1c(-c2cccc(Br)c2)n[nH]c1=S	none
O=C1NN(c2ccc(Cl)cc2)C(=O)/C1=C\c1ccc(O)c(O)c1	none
Cc1nc2sc3c(c2c2nncn12)CCCC3	Cy5 interf NS3h 0.664
COc1ccc(N2C(=O)CC(Cc3ccc(Cl)cc3)C2=O)cc1 (stereo not given)	Cy5 interf NS3h 0.69
CS(=O)(=O)N(CC(=O)Nc1ccccc1)c1ccc(Oc2ccccc2)cc1	none
Cc1ccc(C(=O)Nc2ccccc2C(=O)NC(Cc2c[nH]c3ccccc23)C(=O)O)cc1 (stereo not given)	none
Cc1ccc(C2=C(C#N)C(N)=C(C#N)C3=CCCC32)c(C)c1 (stereo not given)	none
Cn1c2c(c(=O)n(C)c1=O)C(c1ccc(OC(=O)/C=C/c3ccc([N+](=O)[O-])cc3)cc1)C1=C(N2)c2ccccc2C1=O (stereo not given)	none
O=C1OC(c2ccc(F)cc2)=N/C1=C\c1ccc(Cl)cc1	none
CC(=O)N1C(=O)/C(=C/C(=O)c2ccccc2)c2ccccc21	Cy5 interf NS3h 0.79
Cc1ccc(C(C)C)c(OCC(=O)Nc2cc(C(F)(F)F)ccc2Cl)c1	none
C=CCOC(=O)C1=C(C)NC(C)=C(C(=O)OCC=C)C1c1ccco1	Cy5 interf NS3h 0.73
CCN1C(=O)/C(=C\c2cn(-c3ccccc3)nc2-c2ccc(Br)cc2)SC1=S	none
COC(=O)c1c(NC(=O)Nc2ccc(Cl)c(Cl)c2)sc2c1CCC2	Cy5 interf NS3h 1.2
CC(=O)N1N=C(c2ccccc2)CC1c1ccc([N+](=O)[O-])cc1 (stereo not given)	none
COc1cc(C=O)ccc1Oc1ncnc2sc3c(c12)CCCC3	none
O=C1NC(=O)N(c2cccc(Br)c2)C(=O)/C1=C/c1ccc(O)c(Cl)c1	none
Cc1ccc(N2C(=O)C3C4C=CC(C5CC45)C3C2=O)cc1Cl (stereo not given)	none
COc1cccc(N2C(=O)C(=O)C(=C(O)c3ccccc3)C2c2ccccc2Cl)c1 (stereo not given)	Cy5 interf NS3h 0.73
CC(=O)Nc1ccc(Oc2ccc(C(=O)O)c(C(=O)O)c2)cc1	none
Cc1ccccc1C(=O)Nc1cccc(NC(=O)c2ccc(Cl)c([N+](=O)[O-])c2)c1	Cy5 interf NS3h 0.71
Cc1ccc(C)n1-c1ccc(Br)cc1C(=O)O	HCV NS3h FP 49
CCc1ccccc1NC(=O)[C@H]1CC=CC[C@H]1C(=O)O	Cy5 interf NS3h 0.74
O=C1NC(=S)N(c2ccccc2)C(=O)/C1=C/c1ccc(O)c(Cl)c1	Cy5 interf NS3h 1.2
COc1ccc(CN2CCN(S(=O)(=O)c3ccc(C)cc3)CC2)cc1OCc1ccccc1	Cy5 interf NS3h 0.74
C=CCN1C(=O)/C(=C\c2ccc(OCCOc3cccc(OC)c3)cc2)SC1=S	none
CCN(CC)c1ccc(/C=C2\C(=O)NC(=O)N(c3ccccc3OC)C2=O)cc1	none
CCOc1ccccc1NC1=C(Cl)C(=O)N(c2ccc(C)cc2)C1=O	none
CCOc1ccc(-c2ncnn2-c2cccc(Cl)c2)cc1	none
CC1=NN(c2ccc(C(=O)O)cc2)C(=O)/C1=C\c1ccc(-c2cccc(C(=O)O)c2)o1	none
N#C/C(=C\c1ccc(-c2ccccc2Cl)o1)C(=O)Nc1cccc2ncccc12	none
Cc1ccc(CN2CCN(N=Cc3ccc(Br)cc3)CC2)c(C)c1	none
CC(=C(C#N)C#N)c1ccc2c(c1)OCCO2	none
O=C(CCCN1C(=O)c2ccccc2C1=O)Nc1ccccc1C(=O)N1CCOCC1	none
O=C(Nc1ccc(NC(=O)c2cc([N+](=O)[O-])ccc2Cl)cc1)c1ccc(Br)cc1	Cy5 interf NS3h 0.536
Cc1ccc(C2C(=C(O)c3ccc(Cl)cc3)C(=O)C(=O)N2C)cc1 (stereo not given)	none
COc1cc(/C=c2\sc3nc4ccccc4n3c2=O)cc(I)c1OCCOc1cccc(C)c1	none
COc1cc(/C=C2/C(=O)NN(c3ccc(C)c(C)c3)C2=O)cc([N+](=O)[O-])c1O	Cy5 interf NS3h 0.72
CC(C)(C)C(=O)/C=C(/O)C(=O)NCc1ccccc1	none
CC(C)(C)C(=O)/C=C(N)\C=C\c1ccccc1	Cy5 interf NS3h 0.64
COCCN1C(=O)/C(=C/c2ccc3c(c2)OCO3)SC1=S	none
COc1cc(/C=C2\C(=O)NC(=O)N(c3cc(C)cc(C)c3)C2=O)cc(OC)c1O	none
COc1ccc(/C=C2N=C(/C=C/c3ccccc3)OC/2=O)cc1	Cy5 interf NS3h 0.721
Cc1nc2c(C)c(-c3ccccc3)[nH]n2c(=O)c1C	none
